# Measurements reported in PubChem BioAssay.
# Results filed as inconclusive are left out. Active and inactive are the calls of the source. Unless noted, the limit is not given here; nearly all actives have AC50 up to about 30 µM.
# Experiment: viability loss in pontine glioma line – cell-based, SU-DIPG-XXV, MIPE5.0, CellTiter-Glo, qHTS, dose response (AID 1347065; cut-off not given, nearly all actives have AC50 up to about 26 µM;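 also: cells exposed to compound for 48 hours before ATP readout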)
# Settings: CellTiter-Glo ATP luminescence
SMILES,AC50,outcome
CC[C@]1(O)CC2CN(CCc3c([nH]c4ccccc34)[C@@](C(=O)OC)(c3cc4c(cc3OC)N(C)[C@H]3[C@@](O)(C(=O)OC)[C@H](OC(C)=O)[C@]5(CC)C=CCN6CC[C@]43[C@@H]65)C2)C1 (some centres undefined),0.0148 µM (active),
C[C@]12CCC3c4ccc(O)cc4CCC3C1CCC2=O (some centres undefined),,inactive
OC[C@@H](O)[C@@H](O)[C@H](O)[C@@H](O)CO,,inactive
COC(=O)/C=C/C(=O)OC,,inactive
C=CC[C@@H]1/C=C(\C)C[C@H](C)C[C@H](OC)[C@H]2O[C@@](O)(C(=O)C(=O)N3CCCC[C@H]3C(=O)O[C@H](/C(C)=C/[C@@H]3CC[C@@H](O)[C@H](OC)C3)[C@H](C)[C@@H](O)CC1=O)[C@H](C)C[C@@H]2OC,20.9 µM (active),
O=c1ccn([C@@H]2O[C@H](CO)[C@@H](O)[C@H]2O)c(=O)[nH]1,,inactive
N#C[C@@H]1C[C@@H]2C[C@@H]2N1C(=O)[C@@H](N)C12CC3CC(CC(O)(C3)C1)C2,,inactive
Cc1coc2c1C(=O)C(=O)c1c-2ccc2c1CCCC2(C)C,16.6 µM (active),
COC1=C(OC)C(=O)C(C/C=C(\C)CC/C=C(\C)CC/C=C(\C)CC/C=C(/C)CC/C=C(\C)CC/C=C(\C)CC/C=C(\C)CC/C=C(\C)CC/C=C(\C)CCC=C(C)C)=C(C)C1=O,,inactive
OC(c1cc(C(F)(F)F)nc2c(C(F)(F)F)cccc12)C1CCCCN1 (centres undefined),20.9 µM (active),
C[C@H]1COC2=C1C(=O)C(=O)c1c2ccc2c1CCCC2(C)C,20.9 µM (active),
CCCCS(=N)(=O)CCC(N)C(=O)O (centres undefined),,inactive
CC[C@@]1(O)C(=O)OCc2c1cc1n(c2=O)Cc2cc3cc(O)ccc3nc2-1,0.148 µM (active),
Clc1ccc(CCC(Cn2ccnc2)Sc2c(Cl)cccc2Cl)cc1 (centres undefined),,inactive
COc1ccc2nc3cc(Cl)ccc3c(Nc3cc(CN4CCCC4)c(O)c(CN4CCCC4)c3)c2n1,7.42 µM (active),
CC(C)C(C)/C=C/C(C)C1CCC2C3=CC=C4CC(O)CCC4(C)C3CCC21C (centres undefined),,inactive
CN1C(C(=O)Nc2ccccn2)=C(O)c2sc(Cl)cc2S1(=O)=O,,inactive
CC(=O)NC(CS)C(=O)O (centres undefined),,inactive
CC(NCCc1ccc(O)cc1)C(O)c1ccc(O)cc1 (centres undefined),,inactive
CN[C@@H]1[C@H](O[C@H]2[C@H](O[C@@H]3[C@@H](O)[C@H](O)[C@@H](N=C(N)N)[C@H](O)[C@H]3N=C(N)N)O[C@@H](C)[C@]2(O)C=O)O[C@@H](CO)[C@H](O)[C@H]1O,,inactive
Cc1c(-c2cnccn2)ssc1=S,11.8 µM (active),
Nc1nc(F)nc2c1ncn2[C@@H]1O[C@H](COP(=O)(O)O)[C@@H](O)[C@@H]1O,,inactive
Cc1cc2nc3c(=O)[nH]c(=O)nc-3n(CC(O)C(O)C(O)CO)c2cc1C (centres undefined),,inactive
N[C@@H](CC(=O)N1CCn2c(nnc2C(F)(F)F)C1)Cc1cc(F)c(F)cc1F,,inactive

# Experiment: SU-DIPG-VI glioma cell viability, MIPE4.0 library, CellTiter-Glo luminescence, qHTS (AID 1347066);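 also: cells exposed to compound for 48 hours before readout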
# Settings: CellTiter-Glo ATP luminescence
SMILES,outcome,AC50
C[C@]12CCC3c4ccc(O)cc4CCC3C1CCC2=O (some centres undefined),inactive,
OC[C@@H](O)[C@@H](O)[C@H](O)[C@@H](O)CO,inactive,
COC(=O)/C=C/C(=O)OC,inactive,
O=c1ccn([C@@H]2O[C@H](CO)[C@@H](O)[C@H]2O)c(=O)[nH]1,inactive,
C[C@H]1COC2=C1C(=O)C(=O)c1c2ccc2c1CCCC2(C)C,inactive,
CCCCS(=N)(=O)CCC(N)C(=O)O (centres undefined),inactive,
CC[C@@]1(O)C(=O)OCc2c1cc1n(c2=O)Cc2cc3cc(O)ccc3nc2-1,inactive,
Oc1cc2c(cc1O)C1c3ccc(O)c(O)c3OCC1(O)C2 (centres undefined),inactive,
Nc1nc(N)c2nc(CNc3ccc(C(=O)NC(CCC(=O)O)C(=O)O)cc3)cnc2n1 (centres undefined),inactive,
N#CC(c1ccc(Cl)cc1)c1c(Cl)cc(-n2ncc(=O)[nH]c2=O)cc1Cl (centres undefined),,13.2 µM (active)
COc1ccc2nc3cc(Cl)ccc3c(Nc3cc(CN4CCCC4)c(O)c(CN4CCCC4)c3)c2n1,inactive,
CC1=C(C(=O)O)N2C(=O)[C@@H](NC(=O)C(N)c3ccccc3)[C@H]2SC1 (some centres undefined),inactive,
CC(C)C(C)/C=C/C(C)C1CCC2C3=CC=C4CC(O)CCC4(C)C3CCC21C (centres undefined),inactive,
CC1CC2C3CCC4=CC(=O)C=C[C@]4(C)[C@@]3(F)[C@@H](O)C[C@]2(C)[C@@]1(O)C(=O)CO (some centres undefined),inactive,
CC(C)(CO)[C@@H](O)C(=O)NCCC(=O)O,inactive,
CN1C(C(=O)Nc2ccccn2)=C(O)c2sc(Cl)cc2S1(=O)=O,inactive,
CC(=O)NC(CS)C(=O)O (centres undefined),inactive,
CC(NCCc1ccc(O)cc1)C(O)c1ccc(O)cc1 (centres undefined),inactive,
CN(C)CC[C@H](c1ccc(Cl)cc1)c1ccccn1,inactive,
COc1ccc(C2Sc3ccccc3N(CCN(C)C)C(=O)C2OC(C)=O)cc1 (centres undefined),inactive,
CC(C)=CCC/C(C)=C/CC/C(C)=C/CC/C(C)=C/CC/C(C)=C/CC/C(C)=C/CC/C(C)=C/CC/C(C)=C/CC/C(C)=C/CO,inactive,
Nc1nc(F)nc2c1ncn2[C@@H]1O[C@H](COP(=O)(O)O)[C@@H](O)[C@@H]1O,inactive,
CC1(C)CCC[C@]2(C)[C@H]3CC(=O)O[C@]3(C)CC[C@@H]12,inactive,
Cc1cc2nc3c(=O)[nH]c(=O)nc-3n(CC(O)C(O)C(O)CO)c2cc1C (centres undefined),inactive,
N[C@@H](CC(=O)N1CCn2c(nnc2C(F)(F)F)C1)Cc1cc(F)c(F)cc1F,inactive,
